# Lamin A splicing = modulators of lamin A splicing; 0.01% of 200,000 active; Potency, µM (doses to about 46.1 µM), inactives show at the top dose ratio change, negative = inhibition, usual class: inhibitors; HeLa LMNA splicing GFP/RFP minigene ratio, 48 h; active = well fitted inhibition curve with a large enough effect in the signal ratio, with a control signal flat, not every such curve was filed as active; inconclusive = small, poorly fitted or top-dose-only effect, or effect the other way, or a change in a side signal; the % refers to the signal ratio; note: % is set by controls: 0 for no effect and ±100 for the full control effect
#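 S3 HeLa stable clones carrying a lamin A-EGFP splicing minigene plus DsRed2 were seeded at 600 cells/well in Opti-MEM with 2% FBS, pin-dosed and incubated 48 h at 37°C. Acumen cytometry (488 nm) gave the GFP/RFP total-intensity ratio.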
# ALDH1A1 block = inhibitors of human aldehyde dehydrogenase 1A1 | Purified ALDH1A1, NADH fluorescence, propionaldehyde substrate | AID 1030 | P00352 | Potency, µM (highest dose often 75.3 µM), for inactives: top-dose activity, negative = inhibition, actives largely listed as inhibitors | 7.3% of 220,000 active; active = well fitted inhibition curve with a large enough effect, not every such curve was filed as active; inconclusive = small, poorly fitted or top-dose-only effect, or another doubt; inactive = no such curve, though single readings can be large or run the other way;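 note: plate controls were no enzyme wells and a reference inhibitor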
# Target sequence (P00352 whole entry, looked up): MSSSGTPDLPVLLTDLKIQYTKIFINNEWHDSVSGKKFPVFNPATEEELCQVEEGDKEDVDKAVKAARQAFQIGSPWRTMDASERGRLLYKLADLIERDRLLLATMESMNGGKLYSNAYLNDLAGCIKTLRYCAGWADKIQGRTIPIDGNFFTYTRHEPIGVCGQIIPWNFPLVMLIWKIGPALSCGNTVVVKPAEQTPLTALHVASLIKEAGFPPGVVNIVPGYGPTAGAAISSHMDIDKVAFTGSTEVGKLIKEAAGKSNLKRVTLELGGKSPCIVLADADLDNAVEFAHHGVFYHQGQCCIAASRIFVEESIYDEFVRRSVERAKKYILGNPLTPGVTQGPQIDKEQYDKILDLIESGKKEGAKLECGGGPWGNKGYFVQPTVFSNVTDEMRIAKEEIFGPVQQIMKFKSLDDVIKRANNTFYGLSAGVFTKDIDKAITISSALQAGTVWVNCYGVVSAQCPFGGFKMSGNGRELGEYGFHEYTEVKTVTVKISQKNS
# KinaseGlo FLuc = blocks Kinase-Glo luciferase, a counter-screen artifact; AID 1379; Q27757; 0.28% of 200,000 active; Potency, µM (titrated, usually from 38.3 µM), without a hit: top-dose activity change, negative = inhibition, hits mostly inhibitors; Kinase-Glo luciferase, ATP luminescence, 8 min; note: % is set by controls: 0 for no effect and ±100 for the full control effect; nearly all actives have a fitted effect of over 60% in size
#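 Compound is pinned into ATP-containing buffer (10 uM ATP, imidazole pH 7.2, 7 mM MgCl2). Kinase-Glo luciferase reagent is then added. Light output is recorded following an 8-min room-temperature incubation.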
# HttQ103 aggreg = mutant huntingtin aggregation inhibition | Potency, µM (top dose mostly 46.1 µM), for inactives: at the top dose activity change, negative = inhibition, hits mostly inhibitors | AID 1688 | 1.1% of 220,000 active | PC12 HttQ103-GFP aggregates, Acumen cytometry, 40 h; note: % is set by controls: 0 for no effect and ±100 for the full control effect; nearly all actives have a fitted effect of over 60% in size
#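 Aggregate formation scored by laser-scanning cytometer (488 excitation, 500–530 emission) in lysed PC12 cells expressing Q103-GFP after 100 nM tebufenozide induction; library tested in dose series, with ATPLite reagent added in the multiplex.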
# HPGD block = blocks human HPGD enzyme activity; purified HPGD, NADH fluorescence kinetic, PGE2 substrate; 4.3% of 150,000 active; Potency, µM, for the others: at the highest dose activity change, negative = inhibition, most hits filed as inhibitors; AID 894; active = well fitted inhibition curve with a large enough effect, not every such curve was filed as active; inconclusive = small, poorly fitted or top-dose-only effect, or another doubt; inactive = no such curve, though single readings can be large or run the other way; note: % is set by controls: 0 for no effect and ±100 for the full control effect
# Target sequence (P15428 whole entry, looked up): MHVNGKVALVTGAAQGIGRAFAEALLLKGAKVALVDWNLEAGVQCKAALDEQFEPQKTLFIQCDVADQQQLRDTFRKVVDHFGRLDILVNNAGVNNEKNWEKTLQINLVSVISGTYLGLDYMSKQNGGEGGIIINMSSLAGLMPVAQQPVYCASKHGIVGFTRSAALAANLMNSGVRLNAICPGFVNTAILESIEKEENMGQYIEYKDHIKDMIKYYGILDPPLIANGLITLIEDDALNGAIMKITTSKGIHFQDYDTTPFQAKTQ
#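 NADH formation kinetics: reaction with 30 uM PGE2 and 1 mM NAD+ (final), 20 nM enzyme, Tris-HCl pH 8 with Tween 20, after 15 min compound preincubation at room temperature. Fluorescence change, last versus first of five reads.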
# HTT cytoprotect = protects HTT-Q103 PC12 cells, measured by ATP; Potency, µM (series often up to 56.4 µM), without a hit: cytoprotection (ATP increase), most hits filed as activators; AID 1471; PC12 HTT-Q103 induced, cytoprotection, ATP luminescence, 40 h; 0.14% of 230,000 active; note: % of control where 0% means no effect; nearly all actives have a fitted effect of over 45% in size
#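 Cells were plated at 1500 per well in phenol red-free DMEM with 5% equine and 5% calf serum. Tebufenozide (100 nM final) and compounds were added, then ATPlite reagent, and luminescence was read.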
# Active calls of the source: *; ? = inconclusive; nt = not tested or not shown; [ ] = another dose, or the depositor's remark. The list is not random: actives were taken first. Their share in the collection is about 9%. Unless noted, calls come from the whole dose curve; as a rule, active = well fitted curve in the direction sought with a large enough effect; inconclusive = small, poorly fitted or top-dose-only effect, or another doubt; inactive = no such curve, though single readings can be large; an effect the other way counts as inactive or inconclusive. Potency is the fitted concentration of half-maximal effect.
SMILES,Lamin A splicing,ALDH1A1 block,KinaseGlo FLuc,HttQ103 aggreg,HPGD block,HTT cytoprotect
CC(C)CCN(C(=O)Nc1ccc(Cl)c(Cl)c1)C1CCN(C(C)C)CC1,-23%[46 µM],nt,nt,nt,nt,nt
CCOC(=O)c1ccc(N2CSC3=C(C#N)C(c4cccs4)CC(=O)N3C2)cc1 (centres undefined),0%,22µM*,5%,17%,-7%,-22%
COC(=O)c1ccc2c(c1)C(C)(C)C(/C=C/c1ccccc1O)=[N+]2C,?,?,4.5µM*,3.5µM*,?,-110%
O=C(CN1CCN(C2CCCCC2)CC1)Nc1cccc2ccccc12,2%[46 µM],?,3%,15%,nt,11%[10 µM]
N#Cc1nc(COc2ccc(Cl)cc2)oc1N1CCN(Cc2ccccc2)CC1,?,2%,1%,-15%,-17%,-37%
Cc1cc(C)c2[nH]c(=O)c(CN(CC3CCCO3)C(=S)NCc3ccco3)cc2c1 (centres undefined),-16%,?,-3%,6%,-19%,34%[10 µM]
Cc1cccc(N2C(=O)CC(N3CCN(c4cccc(C(F)(F)F)c4)CC3)C2=O)c1 (centres undefined),-6%,28µM*,10%,-10%,-20%,-4%
COC(=O)c1ccsc1NC(=O)c1ccc(Cl)s1,nt,nt,nt,5%[9.22 µM],nt,20%[10 µM]
CCc1c(C)sc(NC(=O)c2cc(-c3cc(OC)ccc3OC)on2)c1C#N,4%,?,-1%,16%,?,-49%
O=C(Nc1ccc2oc(Cc3ccc(Cl)cc3)nc2c1)c1cccnc1,-10%,0%,3%,25%,-22%,3%[10 µM]
O=C(NC1CCCCC1)c1ccc(NS(=O)(=O)c2cccc3cccnc23)cc1,nt,7.9µM*,0%,-15%[9.22 µM],nt,-27%[10 µM]
c1ccc(-n2nnnc2Oc2ccc(-c3nnco3)cc2)cc1,14%,?,-5%,3%,-11%,-9%
Cc1ccc2nc(SCC(=O)NCc3ccco3)c(C#N)cc2c1,14%,-8%,-3%,9%,7.9µM*,14%[10 µM]
C/C(=N/NC(=O)CNC(=O)c1ccccn1)c1ccccc1,-2%,14µM*,1%,5%,?,-5%[10 µM]
CCC(C)(C)C1CCC2(CC1)NC(=O)N(CC(=O)Nc1nc(-c3ccc(C)cc3)cs1)C2=O (centres undefined),3%,2%,-2%,20%,-13%,-18%
CN1CCN(C(=S)c2ccc(Cl)cc2)CC1,-9%,8%,-2%,-10%,-7%,9%
CCOc1cccc(/C=N/NS(=O)(=O)c2ccc(C)c([N+](=O)[O-])c2)c1O,-12%[46 µM],4µM*,6%,-4%,nt,-18%
Cc1ccc2nc(N3CCOCC3)c(C=O)c(=O)n2c1,nt,25µM*,2%,-8%[9.22 µM],nt,-5%[10 µM]
COc1ccc(Br)cc1CN(C)CC(=O)Nc1cccc(S(N)(=O)=O)c1,-16%[46 µM],2%,3%,8%,nt,-37%
CCCC(=O)C1=C(c2ccccc2)C(C#N)(C#N)C(C#N)=C1N,10%,?,-3%,5%,1.4µM*,-1%[0.074 µM]
O=C(Nc1nc(-c2ccccc2)cs1)C1CCCCN1S(=O)(=O)c1ccc(Cl)cc1 (centres undefined),-23%,0%,-2%,?,-2%,-76%
COc1ccc(C(=O)N(Cc2cc(OC)c(OC)c(OC)c2)c2ccccn2)cc1,4%[46 µM],nt,nt,nt,nt,nt
O=C(CSc1cn(Cc2ccccc2)c2ccccc12)Nc1nccs1,7%,14µM*,-2%,-5%,-10%,-27%
O=C(CSc1nnc(C2CC2)n1Cc1ccccc1)c1ccc(S(=O)(=O)N2CCOCC2)cc1,1%,11µM*,7%,-13%,-22%,19%[10 µM]
O=[N+]([O-])c1ccc(/C=N/n2c(COc3ccccc3)n[nH]c2=S)cc1,4%,28µM*,-1%,8%,5µM*,0%
SMILES,Lamin A splicing,ALDH1A1 block,KinaseGlo FLuc,HttQ103 aggreg,HPGD block,HTT cytoprotect
COc1cnc(SCc2ccc(Cl)cc2Cl)nc1Cl,?,7.1µM*,-7%,?,18µM*,-14%
C=C(C)C(=O)Nc1cccc(C2=NOC3(C2)C[C@@H](C(N)=O)N(C(=O)/C(C)=C/C)C3)c1 (some centres undefined),nt,nt,nt,-34%[9.22 µM],nt,18%[10 µM]
O=S(=O)(NCc1cc(-c2ccc(Cl)cc2)no1)c1ccccc1,-3%,9%,-6%,11%,-3%,31%
O=C(CN(Cc1ccco1)C(=O)CNS(=O)(=O)c1ccc(F)cc1)NCCc1ccccc1,-4%,4%,1%,-11%,-7%,5%
O=C1CCc2ccc(NC(=O)C3CC3)cc2N1,?,3%,2%,-15%,nt,-16%
N#Cc1c(NC(=O)CSc2ncc(-c3ccccc3)n2CC2CCCO2)sc2c1CCCC2 (centres undefined),?,?,0%,-26%,-14%,-19%
CN1C(=S)SC(C)(NO)C1(C)C (centres undefined),15%,0.79µM*,3%,-6%,-27%,0%[0.074 µM]
CCc1ccccc1NC(=O)CSc1nnc([C@H](CCSC)NC(=O)OC(C)(C)C)o1,-5%,22µM*,12%,29%,-18%,-13%[0.074 µM]
CCOC(=O)CSc1nnc(-c2cccc(Cl)c2)n1CC,6%,10%,10%,1%,-8%,11%[10 µM]
Cc1cc(C)n2nc(/C(C#N)=C/c3ccccn3)c(C#N)c2n1,?,14µM*,-2%,?,nt,-4%[10 µM]
O=C(O)COc1ccc(C(=O)c2ccccc2)cc1,nt,1%,nt,8%,nt,-24%
CC(C)(C)NC(=O)C(c1ccccn1)N(C(=O)C1CSC(=O)C1)c1cccc(F)c1 (centres undefined),-1%[46 µM],2%,15%,-6%,nt,6%
CC(=O)c1sc(-c2ccc(Cl)cc2)nc1C,-4%[46 µM],3%,-3%,4%,nt,-10%
COc1ccccc1N1CCN(C2=NS(=O)(=O)c3ccccc32)CC1,-10%,18%,-2%,-19%,-8%,19%[10 µM]
O=C1c2ccccc2NC(c2ccco2)N1O (centres undefined),-1%,?,-1%,-22%,-17%,-2%
O=C(Nc1ccc2c(c1)ncn2-c1ccccc1)c1ccco1,-12%,?,6%,0%,32µM*,1%[10 µM]
CCCCCCCn1ccc(O)c(CC(=O)OC)c1=O,-1%[46 µM],9%,-3%,20%,nt,-4%[10 µM]
O=C(CN1CCN(CC(=O)Nc2ccccc2F)CC1)Nc1ccc2c(c1)OCCO2,nt,28µM*,3%,-10%,nt,-27%
Fc1ccc(/C=N/n2c(-c3cccs3)n[nH]c2=S)cc1,8%,14µM*,20%,?,4µM*,-9%[10 µM]
